# An excerpt weighted towards active compounds, which were near 0.72% of everything screened.
# RGS4 inh = inhibitors of human regulator of G protein signaling 4; Transcreener GDP fluorescence polarization, RGS4-accelerated GTP hydrolysis; AID 504845; 0.039% of 390,000 active; Potency, µM (titrated, usually from 114 µM), for inactives: at the highest dose activity change, negative = inhibition, hits mostly inhibitors; also: potency is read from the fitted curve at half-maximal effect; nearly all actives have a fitted effect of over 75% in size
#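 MLSMR compounds (23 nl, pin-transferred) preincubated 10 min at room temperature with a 500nM (2x) first reagent, then RGS4 at 900nM (2x) plus Transcreener GDP mix added; fluorescence polarization (620/688 nm) read before and after 90 min at 30 °C.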
# USP2a inh = inhibitors of human ubiquitin-specific protease USP2a | USP2 core, Ub-CHOP2 coupled fluorogenic reporter, 485/531 | Potency, µM (doses to about 38.3 µM), for the others: at the highest dose activity change, negative = inhibition, actives largely listed as inhibitors | AID 463254 | 0.01% of 330,000 active;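 also: potency is read from the fitted curve at half-maximal effect; plate controls were DMSO wells for no effect and full inhibition by NEM control for full effect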
# Target sequence (O75604 whole entry, looked up): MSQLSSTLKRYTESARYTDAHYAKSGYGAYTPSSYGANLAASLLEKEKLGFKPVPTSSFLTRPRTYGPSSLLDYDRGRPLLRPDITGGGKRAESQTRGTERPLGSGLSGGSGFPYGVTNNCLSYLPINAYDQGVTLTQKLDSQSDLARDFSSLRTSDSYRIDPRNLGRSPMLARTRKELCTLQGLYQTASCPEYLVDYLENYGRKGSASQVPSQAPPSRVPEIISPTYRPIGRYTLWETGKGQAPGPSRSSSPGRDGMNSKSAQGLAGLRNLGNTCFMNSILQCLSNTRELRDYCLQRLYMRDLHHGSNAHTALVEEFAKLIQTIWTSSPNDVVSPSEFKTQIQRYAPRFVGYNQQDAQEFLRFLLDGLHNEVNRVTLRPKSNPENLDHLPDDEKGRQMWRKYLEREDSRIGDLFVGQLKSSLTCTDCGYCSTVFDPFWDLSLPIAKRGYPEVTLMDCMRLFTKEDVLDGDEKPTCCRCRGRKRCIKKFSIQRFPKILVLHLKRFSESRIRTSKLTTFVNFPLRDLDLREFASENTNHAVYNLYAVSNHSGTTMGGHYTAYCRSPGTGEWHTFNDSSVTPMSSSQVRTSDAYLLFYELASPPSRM
#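 USP2 core (10nM final) preincubated 30min RT with compound in 20mM Tris-HCl pH 8.0, 2mM CaCl2, 2mM beta-mercaptoethanol, 0.05% CHAPS; 25nM Ub-CHOP2 plus 25nM reporter substrate added, fluorescence (Ex485/Em531) read after 60min.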
# Eya2 phos inh = blocks the phosphatase activity of human Eya2 | Potency, µM (doses to about 76.9 µM), inactives show at the top dose activity, negative = inhibition, hits mostly inhibitors | recombinant Eya2, OMFP fluorescence dephosphorylation (OMFP is methylfluorescein phosphate) | O00167 | 0.006% of 330,000 active; also: potency is read from the fitted curve at half-maximal effect
#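 Eya2 (0.2 uM) preincubated 10 min at ambient with compound, then OMFP substrate added at 50 uM; 10 min reaction in 50 mM HEPES pH 7.5, 50 mM NaCl, 5 uM MgCl2, 0.05% BSA, 1 mM DTT. Fluorescence read at Ex 485/Em 525 nm.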
# PI4K2A block = blocks human PI4K2A kinase activity. Q9BTU6. purified PI4K2A, ADP-Glo luminescence, 1 h; stronger effect = lower value. activity change, negative = inhibition, % at 76.9 µM. 0.13% of 420,000 active. AID 1346378; in the data active = activity change below about -50%; inconclusive = mostly about -30% to -49%;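 also: -100% = wells without enzyme as full effect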
#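 PI4K2A activity was measured by ADP-Glo luminescence: enzyme (4 ug/mL stock) and phosphatidylinositol (1.2 mM stock) in Tris pH 7.5/MgCl2/EGTA/Triton X-100 buffer were reacted with ATP (300 microM stock) for one hour at ambient temperature.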
# Six1-Eya2 inh = inhibitors of human Six1/Eya2 interaction; AID 651725; Q15475+O00167; AlphaScreen GST-Six1/His-Eya2 binding, biochemical; stronger effect = lower value; activity change, % (concentration not given with the values); 0.56% of 360,000 active; in the data active = activity change below about -65%; inconclusive = mostly about -30% to -63%
#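 AlphaScreen luminescence read after one hour at 37 °C in darkness. Pin-transferred compounds met GST-Six1 and His-Eya2 protein (5X stock 250 nM/500 nM) plus glutathione donor and Ni-chelate acceptor beads (5X, 50 ug/mL).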
# CtBP-E1A blk = blocks the CtBP interaction with E1A | AlphaScreen GST-E1A/His-CtBP binding, 1536-well; stronger effect = lower value | activity change, % (test concentration not listed) | AID 651724 | 0.49% of 340,000 active; in the data active = activity change below about -65%; inconclusive = mostly about -30% to -63%
#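 AlphaScreen with 125 nM GST-E1A and 125 nM His-CtBP (5X stocks) in Tris pH 8.0, 300 mM NaCl, BSA, Tween 20, TCEP. Compounds preincubated 2 h at 37 deg C, then glutathione donor/nickel acceptor beads added for 1 h at 37 deg C in dark.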
# The depositor's hits bear a star; u = inconclusive; x = not tested or not shown. Unless noted, calls follow the shape of the dose curve; as a rule, active = well fitted curve in the direction sought with a large enough effect; inconclusive = small, poorly fitted or top-dose-only effect, or another doubt; inactive = no such curve, though single readings can be large; an effect the other way counts as inactive or inconclusive. Unless noted, % is scaled to controls: 0 for no effect and ±100 for the full control effect.
SMILES,RGS4 inh,USP2a inh,Eya2 phos inh,PI4K2A block,Six1-Eya2 inh,CtBP-E1A blk
COc1ccc(/C=N/NC(=O)c2nn(-c3ccc(Cl)cc3)c(=O)c3c(N)scc23)cc1,u,1.4%,-8.9%,u,-6.9,-20.4
C#CCOCCOCCOCCNc1nc(N2CCN(C(=O)CCCCCCCCCCNC(=O)[C@H]([C@@H](C)CC)n3cc(CCCCN=C(N)N)nn3)CC2)nc(N2CCN(C(=O)CCCCCCCCCCNC(=O)[C@H](CCCN=C(N)N)n3cc(C[C@@H](C)CC)nn3)CC2)n1,x,11.2µM*,-24.4%,x,x,x
CC(C)(C)c1nnc(N/N=C/c2cc(Br)ccc2O)n(N)c1=O,-0.5%,-0.7%,-5.0%,5.3,-90.2*,-93.9*
CCNc1nc(NCC)nc(N/N=C/c2ccc([N+](=O)[O-])o2)n1,-14.3%,4.9%,-18.8%,4.5,-83.5*,-85.4*
Nc1ncnc(N)c1N=Nc1ccccc1,33.5%,-6.8%,-17.4%,3.7,-5.2,-22.4
COc1cc(-c2nnc(SCC(=O)NC(C)C)o2)cc(OC)c1OC,-20.4%,x,x,-9.0,x,x
CCOC(=O)Cc1csc(NC(=O)c2ccoc2C)n1,-2.3%,0.1%,-1.8%,-50.2*,-2.2,3.5
CCOC(=O)C(O)c1ccccc1 (stereo unspecified),x,x,x,-2.3,x,x
O=[N+]([O-])c1ccc(O)c2cccnc12,12.9%,-10.9%,-12.7%,-2.8,-10.1,-6.2
COc1ccc(C(=O)Nc2ccc(-c3cn4ccsc4n3)cc2)cc1S(=O)(=O)N1CCOCC1,3.6%,3.7%,-1.3%,-1.4,-76.6*,-73.0*
O=C(NCc1ccco1)C1CCCN(S(=O)(=O)c2ccccc2F)C1 (stereo unspecified),x,x,x,4.0,x,x
CCOc1cc(CNc2ccc(N3CCOCC3)cc2)cc(Br)c1OCC,-6.2%,0.4%,-18.7%,-5.2,-26.9,-66.8*
O=C(CNC(=O)c1ccncc1)N/N=C/c1ccc(O)cc1O,1.7%,1.1%,-1.1%,2.1,-90.4*,x
CCc1cc(C(=O)Nc2nc(-c3ccccn3)cs2)sc1C,-7.0%,-0.2%,6.3%,-6.6,u,-67.3*
CCC(C)c1ccc(O)c(NC(=S)NC(=O)c2cccs2)c1 (stereo unspecified),x,x,x,2.8,-15.6,-12.4
CC(=NNC(=S)N1CCCC1)c1ccccn1,x,x,x,-11.6,u,-20.3
O=C(Nc1cccc(S(=O)(=O)N2CCCC2)c1)c1cccc(S(=O)(=O)N2CCOCC2)c1,-11.9%,1.2%,-21.4%,4.2,-8.9,x
CN1CCN(S(=O)(=O)c2cccc(C(=O)Nc3cc(C(N)=O)cc(C(N)=O)c3)c2)CC1,-5.5%,0.5%,10.2%,-0.7,-65.7*,u
CC(C)n1c(O)c(N=NC(=O)c2ccccc2NS(=O)(=O)c2cccs2)c2ccccc21,u,1.9%,2.5%,1.0,-85.8*,x
CCCS(=O)(=O)N1CCCC(C(=O)NCCCOC)C1 (stereo unspecified),4.1%,x,x,-15.2,x,x
Cc1cc(C)cc(NC(=O)C2CCCN(c3cnccn3)C2)c1 (stereo unspecified),-7.6%,x,x,-0.4,x,x
CCOc1c(N2CCOCC2)cnn(C)c1=O,x,x,x,-1.3,x,x
Cc1ccnc(NC(c2cccnc2)c2ccc3cccnc3c2O)c1 (stereo unspecified),-29.9%,-8.2%,14.7%,-1.2,-86.0*,-98.7*
CN1CCN(S(=O)(=O)c2cccc(C(=O)Nc3sccc3C(N)=O)c2)CC1,-32.6%,1.3%,-8.2%,25.4,-76.9*,-80.0*
Oc1ccccc1/C=N/Nc1ccccc1,-22.0%,0.4%,-6.8%,-3.2,-14.7,0.0
Nc1ccc(S(=O)(=O)Nc2nccc(/C=C/c3ccc(Cl)cc3)n2)cc1,-11.1%,-1.3%,1.9%,-5.6,u,-76.0*
O=C1c2cccc(O)c2C(=O)c2c(O)cccc21,x,2.7%,2.5%,-1.9,x,x
CCCCc1cc(=O)oc2cc(OCC(=O)NC(Cc3c[nH]c4ccc(O)cc34)C(=O)O)ccc12 (stereo unspecified),19.8%,-2.1%,2.4%,-67.6*,-2.7,0.0
